# Results published in PubChem BioAssay (NCATS).
# Inconclusive results are not listed. The source made the active and inactive calls. Calls follow the shape of the full dose curve.
# Assay: VSVG counterscreen qHTS to identify inhibitors of SARS-CoV-2 cell entry (AID 1645847); also: nearly all actives have a fitted effect of over 65% in size
# Conditions: VSV-G pseudotyped particle entry, luciferase; series mostly up to 57.2 µM
# Summary of the method: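 Luminescence from a luciferase reporter, normalised to bald particle and VSV-G pseudotyped particle wells, is the read-out. Cells are HEK293 expressing human ACE2, exposed to compound 1 h before a 48 h particle infection at 37 °C.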
# Potency is read from the fitted curve at half-maximal effect.
row,Structure (SMILES),Potency
1,COC(=O)Nc1nc2ccc(C(=O)c3ccc(F)cc3)cc2[nH]1,0.961 µM (active)
2,CN1c2ccccc2C(=O)N2CCc3c([nH]c4ccccc34)C21 (centres undefined),3.83 µM (active)
3,O=C(NC1CC1)c1cccc(-c2ccc3c(NC(=O)C4CC4)n[nH]c3c2)c1,15.2 µM (active)
4,COc1cc(C)c(Sc2cnc(NC(=O)c3ccc(CNC(C)C(C)C)cc3)s2)cc1C(=O)N1CCN(C(C)=O)CC1 (centres undefined),3.83 µM (active)
